Data published in PubChem BioAssay AID540333 (Southern Research Specialized Biocontainment Screening …, 2011).
The campaign covered roughly 10,000 compounds. About 320 (3.2%) were called active. For the sample, actives were picked, then their nearest neighbours and some compounds at random. Values without a mark were called inactive. No stated cut-off is given here; in the data, active means CPE inhibition mostly above about 9.1% (no sharp cut-off); inactive means mostly below about 7.2%.

Test: Dengue virus cytopathic effect inhibitors, cell-based, CPE readout, HTS (AID 540333)
Conditions: Dengue virus CPE inhibition in host cells, at 20 µM; active compounds read high
With `COc1ccc(NC(=O)CC2(Cc3ccccc3)CCOC(C)(C)C2)cc1` (centres undefined) the CPE inhibition was “inactive”. In the case of `CCOc1ccccc1NC(=O)C(OC(=O)c1ccccc1NS(=O)(=O)c1cccs1)c1ccccc1` (centres undefined), the CPE inhibition is reported as 1.08%. With `O=[N+]([O-])c1cc2oc3c(c2c(C=NCc2ccncc2)c1O)CCCC3` the CPE inhibition was 1.15%. For `c1ccc2c(c1)CCN(c1nc(CN3CCOCC3)nc3sc4c(c13)CCCC4)C2`, the CPE inhibition was 7.32%. For `O=C(NCc1ccccc1)/C(=C/c1ccc(OC(F)F)cc1)c1ccccc1`, the CPE inhibition was 9.52% (active). With `O=C(CCl)N(c1ccccc1)C1CCS(=O)(=O)C1` (centres undefined) the CPE inhibition was “inactive”. With `CCN1CCCC1CN(Cc1cc2ccc(C)cc2[nH]c1=O)C(=S)Nc1ccccc1OC` (centres undefined) the CPE inhibition was “inactive”. Work on `Cc1ccc(NC(=O)CSC2=NCCN2)cc1` yielded a CPE inhibition of 0.905%. In the case of `O=C(NN1C(=O)/C(=C\c2cccnc2)SC1=S)C(c1ccccc1)c1ccccc1`, the CPE inhibition is reported as “inactive”. `COc1ccc(NS(=O)(=O)c2ccc(OC)c(NC(=O)CCC3CCCCC3)c2)cc1` showed a CPE inhibition of 0.695%. In the case of `COc1cc(NC(=O)CSc2nc3c(C)ccc(C)c3cc2C)c(C(=O)O)cc1OC`, the CPE inhibition is reported as “inactive”. With `Oc1cccc(/C=N/Nc2ncnc3c2ncn3Cc2ccccc2)c1` the CPE inhibition was “inactive”. Work on `CCOC(=O)CN1C(=O)N[C@@H](c2ccco2)C(C(C)=O)=C1C` yielded a CPE inhibition of 1.53%. For `COc1ccc(NS(=O)(=O)c2cccc(NC(=O)CCC(=O)c3ccc(Cl)cc3)c2)cc1`, the CPE inhibition was 17.3% (active). For `COc1cccc(-c2ncc3ccccc3c2CO)c1`, the CPE inhibition was “inactive”. For `COc1ccc(C(=O)NCc2nnc(SCC(=O)N3CCc4ccccc43)n2Cc2ccccc2)cc1`, the CPE inhibition was “inactive”. Work on `COC(=O)Cc1ccc(NC(=S)N2CCN(c3cccc(O)c3)CC2)cc1` yielded a CPE inhibition of 0.105%. In the case of `COc1ccc(C(=O)n2cc(C(=O)c3cc(C)ccc3O)cn2)cc1OC`, the CPE inhibition is reported as 14.3% (active). For `COc1ccc(C(=O)N(CC2CCCO2)C(C(=O)NCCC(C)C)c2ccc(C)cc2)cc1OC` (centres undefined), the CPE inhibition was “inactive”. With `CN(c1ccccc1)S(=O)(=O)c1cccc(NC(=O)CSc2nncn2C)c1` the CPE inhibition was 0.35%. With `CCOc1cccc(/C=N/NC(=S)Nc2cc(S(=O)(=O)N3CCOCC3)ccc2N2CCOCC2)c1O` the CPE inhibition was “inactive”. With `CC(=O)NS(=O)(=O)c1cccnc1Nc1cccc(Cl)c1C` the CPE inhibition was 1.49%. Molecule `CCN(CC)S(=O)(=O)c1ccc(NS(=O)(=O)c2ccc(O)c([N+](=O)[O-])c2)cc1` has a CPE inhibition of 0.085%. For `COc1ccc(O)c(C(=O)c2cc(C(=O)NCCc3ccccc3)c(=O)n(CCc3ccccc3)c2)c1`, the CPE inhibition was 15.6% (active). In the case of `CCC1Nc2ncnc(N3CCOCC3)c2N(Cc2ccc(Br)cc2)C1=O` (centres undefined), the CPE inhibition is reported as “inactive”. In the case of `CCCNC(=O)Cn1nc([N+](=O)[O-])c([N+](=O)[O-])c1C`, the CPE inhibition is reported as “inactive”. Work on `COc1ccc(N(C(=O)CS(=O)CC(=O)Nc2ccc(F)cc2)C(C(=O)NC2CCCCC2)c2cccs2)cc1` (centres undefined) yielded a CPE inhibition of 0.1%. `Cc1cccc(Oc2nc3ccccn3c(=O)c2/C=C(\C#N)C(=O)NC2CCS(=O)(=O)C2)c1` (centres undefined) gave a CPE inhibition of 1.43%. In the case of `Cc1cc(C)c2[nH]c(=O)c(CN(Cc3cccs3)C(=S)NCC3CCCO3)cc2c1` (centres undefined), the CPE inhibition is reported as 2.9%. For `S=C(Nc1ccc(Oc2ccc(NC(=S)NC3CCCCC3)cc2)cc1)NC1CCCCC1`, the CPE inhibition was 25.8% (active). `O=C(COc1ccc2c(-c3ccccc3)cc(=O)oc2c1)NCc1cccs1` showed a CPE inhibition of 0.675%. For `O=C(Oc1cccc(/C=N/Nc2nc(Nc3ccccc3)nc(N3CCOCC3)n2)c1)c1ccco1`, the CPE inhibition was “inactive”. In the case of `O=C(C[n+]1cc(-c2ccccc2)n2c1CCC2)Nc1nc(-c2ccc(F)cc2)cs1`, the CPE inhibition is reported as 17% (active). For `Cc1cccn2c(=O)c(/C=C(\C#N)C(=O)NCc3ccco3)c(N3CCCC(C)C3)nc12` (centres undefined), the CPE inhibition was 11.3% (active). For `COc1ccc2oc(=O)c(/C(C)=N/Nc3nc(-c4cc(C)ccc4C)cs3)cc2c1`, the CPE inhibition was “inactive”. With `O=C1[C@H]2[C@@H](c3ccc(F)cc3)N3C(=O)N(c4ccc(Br)cc4)C(=O)[C@@]3(Cc3ccc(Cl)cc3)[C@H]2C(=O)N1C1CCCCC1` the CPE inhibition was 46% (active). With `COc1ccccc1OCCn1cc(/C=C(\C#N)C(=O)NCc2cccs2)c2ccccc21` the CPE inhibition was 2.51%. In the case of `Cc1cc(C)cc(-n2c(C)cc(/C=C3\C(=N)N4N=C(CC(C)C)SC4=NC3=O)c2C)c1`, the CPE inhibition is reported as 15.1% (active). For `COc1ccc(C(=O)N[C@H](C(=O)OCC(=O)NC(=O)c2cccn2C)C(C)C)cc1`, the CPE inhibition was “inactive”. `Cc1ccc(C(=O)c2cnc3cc4c(cc3c2S(=O)(=O)c2ccccc2)OCCO4)cc1` showed a CPE inhibition of 6.29%. For `CC(C)c1ccc(NC(=S)NCCc2c[nH]c3ccccc23)cc1`, the CPE inhibition was “inactive”. For `Cc1cc(NC(=O)CCc2ccccc2)c([N+](=O)[O-])cc1C`, the CPE inhibition was “inactive”. With `NNc1nc(-c2ccccc2)nc2sc3c(c12)CCCC3` the CPE inhibition was “inactive”. Work on `CC(=O)Nc1ccc(S(=O)(=O)NCCSCc2cccc(Cl)c2)cc1` yielded a CPE inhibition of 1.06%. `CC1(C(=O)NCCc2c[nH]c3ccccc23)C=CCN1C(=O)c1ccccc1` (centres undefined) gave a CPE inhibition of 1.21%. Molecule `Clc1ccc(-n2nnnc2CN2CCOCC2)cc1Cl` has a CPE inhibition of 0.27%. In the case of `CC(=O)Nc1ccccc1C(=O)C(=O)Nc1cccc(C(=O)NCc2ccccc2)c1`, the CPE inhibition is reported as “inactive”. With `O=C1[C@H]2[C@@H](c3ccc(Cl)cc3)N3C(=O)N(c4cccc(Cl)c4)C(=O)[C@@]3(Cc3ccccc3)[C@H]2C(=O)N1C1CCCCC1` the CPE inhibition was 15.5% (active). In the case of `O=C(CSc1nc2ccccc2c(=O)n1-c1ccc(F)cc1F)c1c[nH]c2ccccc12`, the CPE inhibition is reported as 2.1%. For `O=C(Nc1nnc(C2CC2)s1)c1cc([N+](=O)[O-])ccc1N1CCCCC1`, the CPE inhibition was “inactive”. In the case of `O=C1c2cccc(OCc3ccc(F)cc3)c2CCN1Cc1ccccc1`, the CPE inhibition is reported as 11.8% (active). Work on `CCc1nc(C#N)c(N2CCOCC2)o1` yielded a CPE inhibition of 0.655%. In the case of `CCOC(=O)/C=C(/C)N1N=C(c2ccc(OC)cc2)CC1c1cccc([N+](=O)[O-])c1` (centres undefined), the CPE inhibition is reported as 0.895%. With `COC(=O)CN1C(c2cccc(Cl)c2)=Nc2ccc(Cl)cc2C1c1ccccc1` (centres undefined) the CPE inhibition was 14.1% (active). Molecule `Cc1ccc([N+](=O)[O-])cc1S(=O)(=O)NCCc1c(C)[nH]c2ccccc12` has a CPE inhibition of 1.95%. With `COCCCNCCCCOc1ccc(Br)cc1C` the CPE inhibition was “inactive”. `COC(=O)c1ccc(C(=O)NC(=S)Nc2nc3c(s2)CCCC3)cc1` showed a CPE inhibition of 0.85%. With `Cc1ccc(C(=O)CCC(=O)Nc2ccc(Cl)c(S(=O)(=O)Nc3cccc(Cl)c3)c2)cc1` the CPE inhibition was 4.45%. `COC(=O)c1ccc(NC(=O)CSC2=NCCN2)cc1` gave a CPE inhibition of 0.235%. `COc1ccc(NC(=O)CCC(=O)c2cccs2)cc1S(=O)(=O)Nc1ccc(Cl)cc1` gave a CPE inhibition of 0.325%. In the case of `CCN(Cc1ccccc1)C(=O)C1CCN(CC2CC=CCC2)CC1` (centres undefined), the CPE inhibition is reported as “inactive”. With `CCn1c(SCC(=O)N/N=C/c2c[nH]c3ccccc23)nnc1-c1ccc(Cl)cc1` the CPE inhibition was 1.47%. With `C/C(=N\Nc1ccc([N+](=O)[O-])cc1)c1ccc(-n2nncc2C)cc1` the CPE inhibition was “inactive”. Work on `CSCCC(NC(=O)c1ccc(Cl)cc1)C(=O)OCC(=O)Nc1cc(Cl)ccc1C` (centres undefined) yielded a CPE inhibition of 0.1%. `CN(C)S(=O)(=O)n1cnc([C@@H]2[C@H]3C(=O)OC[C@@H]3C[C@@]23N=CN(Cc2ccccc2)C3=O)c1` gave a CPE inhibition of 0.215%. Work on `Cc1ccc2[nH]c(=O)c(CN(Cc3cccs3)C(=S)NCc3ccco3)cc2c1` yielded a CPE inhibition of 5.92%. For `O=C1NC(c2ccc(-c3ccccc3[N+](=O)[O-])o2)C(C(=O)c2ccc(F)cc2)C(O)(C(F)(F)F)N1` (centres undefined), the CPE inhibition was 23.4% (active). For `CC(=O)NS(=O)(=O)c1ccc(NC(=O)C2c3ccccc3Oc3ccccc32)cc1`, the CPE inhibition was “inactive”. Work on `NS(=O)(=O)c1ccc(NC(=S)NCc2ccccc2Cl)cc1` yielded a CPE inhibition of 1.7%. For `CC(=O)Oc1ccc(N(C(C)=O)S(=O)(=O)c2cc([N+](=O)[O-])ccc2C)cc1`, the CPE inhibition was “inactive”. `CCOC(=O)C1C(C(=O)OCC)C1(c1ccccc1)c1ccccc1` (centres undefined) showed a CPE inhibition of 0.545%. In the case of `Cc1ccc(-c2csc(NC(CO)c3nc4ccccc4n3CCOCCO)n2)cc1` (centres undefined), the CPE inhibition is reported as 0.615%. `O=C(Nc1ccc(Cl)cc1)c1cccc(N2C(=O)C3C4CCC(C4)C3C2=O)c1` (centres undefined) gave a CPE inhibition of 2.71%. With `C#CCNC(=O)C1=C[C@@H](c2ccc(C(F)(F)F)cc2)C[C@@H](OCc2ccc(CO)cc2)O1` the CPE inhibition was 2.77%. In the case of `Cc1ccc(NCc2nc3ccccc3n2CCOc2ccccc2)cc1`, the CPE inhibition is reported as 14.9% (active). With `Cc1ccc(CN2C(=O)C(CC(C)C)Nc3ncnc(N4CCN(c5ccccn5)CC4)c32)cc1` (centres undefined) the CPE inhibition was 2.52%. In the case of `CCOP(=O)(OCC)C(Nc1ccccc1)c1cc(OC)ccc1OC` (centres undefined), the CPE inhibition is reported as “inactive”. With `Cc1ccccc1NC(=O)C(=O)NC(C)CCc1ccccc1` (centres undefined) the CPE inhibition was “inactive”. `CN(c1cccc(NC(=O)CN(c2cccc(Cl)c2)S(=O)(=O)c2ccccc2)c1)S(C)(=O)=O` gave a CPE inhibition of 3.62%. With `COc1cccc(/C=C(/C(=O)OCC(=O)NC2CCCC(C)C2C)c2ccccc2)c1` (centres undefined) the CPE inhibition was 28.3% (active). For `CCc1ccc(OCC2c3cc(OC)c(OC)cc3CCN2C(=S)NCCOC)cc1` (centres undefined), the CPE inhibition was 17.3% (active). `CC(Sc1nnc(-c2ccccc2)c(-c2ccccc2)n1)C(=O)Nc1ncc(Cl)cc1Cl` (centres undefined) gave a CPE inhibition of 0.725%. Work on `N#Cc1c(-c2ccc(Cl)cc2)c(C#N)c(=O)n(N)c1N` yielded a CPE inhibition of 0.43%. For `COc1cc(C(=O)Nc2nc(-c3cc(C)ccc3C)c(C)s2)ccc1OCC(=O)Nc1ccc(F)cc1`, the CPE inhibition was 14.4% (active). In the case of `COC(=O)c1c(NC(=O)C2C3CCC(O3)C2C(=O)O)sc2c1CCCCCC2` (centres undefined), the CPE inhibition is reported as 0.645%. Molecule `Cc1ccc(NC(=O)c2ccc(NCCN)c([N+](=O)[O-])c2)cc1` has a CPE inhibition of 3.98%. In the case of `Cc1cc(C)c(COc2ccc(/C=N/n3c(C)n[nH]c3=S)cc2)c(C)c1`, the CPE inhibition is reported as 5.91%. With `C/C(=N\Nc1ccc(Cl)c(Cl)c1)c1ccc(-n2ccnc2)cc1` the CPE inhibition was “inactive”. In the case of `COC(=O)c1c(NC(NC(=O)C(C)C)C(Cl)(Cl)Cl)sc2c1CCC2` (centres undefined), the CPE inhibition is reported as 13.8% (active).
